Results from PubChem BioAssay.
Calls of active or inactive are those of the source.

How the values were obtained:
[1] = system: Human papillomavirus type 1a protein E7 (residues 44-93); assay: HPV1a E7 fragment binders on microarrays, primary screen, biochemical, small-molecule microarray, residues 44-93, 635 nm fluorescence (AID 1108); conditions: small-molecule microarray binding, fluorescence 635 nm; higher = more signal;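 also: E7 fragment applied at 1 µg/mL in TBST for 1 h at 4 C; score combines spot fluorescence with its signal to noise ratio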
[2] = modulators of HCV replicon luciferase signal, primary screen, HCV replication inhibitor project, Huh7 cells, luciferase reporter (AID 1109); conditions: 48 h, higher = more signal;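 also: huh7 hepatoma cells harbouring a luciferase neomycin HCV replicon reporter; luciferase luminescence as measure of HCV replicon replication; test concentration not given here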
[3] = biological target: Left-right determination factor 2 (Homo sapiens) (UniProt O00292); assay: LEFTY2 binders on small-molecule microarrays, primary screen, biochemical, small-molecule microarray, 635 nm fluorescence scan (AID 1110); conditions: LEFTY2 binding, higher = more signal
[4] = biological target: Calmodulin-1 (Homo sapiens) (UniProt P0DP23); assay: CALM1 binders on microarrays, EGTA buffer, profiling panel, biochemical, small-molecule microarray, Cy5-labelled CALM1 (AID 1111); conditions: Cy5-CALM1 binding fluorescence, higher = more signal;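 also: labelled calmodulin applied in Tris saline Tween buffer holding calcium plus EGTA and DTT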
[5] = biological target: Calmodulin-1 (Homo sapiens) (UniProt P0DP23); assay: calcium-bound CALM1 binders on microarrays, profiling panel, artefact control for SMM control-protein annotation, biochemical, small-molecule microarray, Cy5-labelled CALM1, plus calcium (AID 1112); conditions: Cy5-CALM1 binding fluorescence, higher = more signal;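 also: score merges spot fluorescence with signal to noise from triplicate slides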
[6] = small-molecule microarray binders of probe aWnt5a, primary screen, biochemical, biotinylated probe, 635/667 nm fluorescence (AID 1113); conditions: higher = more signal;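 also: score merges 667 nm fluorescence intensity with signal-to-noise per printed feature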
[7] = small-molecule microarray binders of probe aShh, primary screen, biochemical, biotinylated probe, 635/667 nm fluorescence (AID 1114); conditions: higher = more signal;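 also: probe is biotin-labelled aShh protein from a stem cell growth factor screen; measures binding of labelled protein to compounds printed on the slide; score merges feature fluorescence at 667 nm with signal-to-noise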
[8] = small-molecule microarray binders of probe aNog, primary screen, biochemical, biotinylated probe, 635/667 nm fluorescence (AID 1115); conditions: higher = more signal;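 also: probe is biotinylated aNog protein used at 0.15 µg/mL for 1 h at 4 C; z-score combines 667 nm fluorescence of each spot with its signal to noise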
[9] = biological target: Torsin-1A-interacting protein 1 (Homo sapiens) (UniProt Q5JTV8); assay: LAP1 binders from COS7 cell lysate, primary screen, small-molecule microarray, 635/667 nm fluorescence (AID 1116); conditions: COS7-hLAP1 lysate binding, 635 nm fluorescence, higher = more signal
[10] = biological target: Alpha-bungarotoxin (Bungarus multicinctus) (UniProt P60615); assay: alpha-bungarotoxin binders on microarray, profiling panel, artefact control for SMM control protein annotation, biochemical, small-molecule microarray, Alexa647 label, 635/667 nm fluorescence (AID 1117); conditions: alpha-BTX-A647 binding fluorescence, higher = more signal
Albumin (Bos taurus) = Albumin (Bos taurus) (UniProt P02769); assay: bovine serum albumin binders on microarray, profiling panel, artefact control for SMM control protein annotation, biochemical, small-molecule microarray, Alexa647 label, 635/667 nm fluorescence (AID 1118); conditions: BSA-A647 binding, fluorescence 635 nm, higher = more signal;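 also: score merges 667 nm emission intensity and signal-to-noise per printed compound spot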
[11] = small-molecule microarray binders of probe aXIP, primary screen, biochemical, NeuroSMM set, 635/667 nm fluorescence (AID 1119); conditions: higher = more signal, called active from +8 up or from −8 down;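 also: probe is the protein aXip251-270 applied at 1 µg/mL to compound-printed slides; binding of probe to printed compounds measured as 667 nm fluorescence plus signal to noise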
[12] = small-molecule binders of probe aNOTCH3, primary screen, biochemical, small-molecule microarray, 635/667 nm fluorescence (AID 1120); conditions: higher = more signal;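 also: probe is a biotin-tagged antibody raised against NOTCH3 rather than NOTCH3 protein; score merges spot fluorescence near 667 nm with spot signal to noise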
[13] = small-molecule binders of probe aNOTCH2, primary screen, biochemical, small-molecule microarray, 635/667 nm fluorescence (AID 1121); conditions: higher = more signal;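 also: score merges feature fluorescence read at 667 nm with its signal to noise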
[14] = biological target: Carbonic anhydrase 2 (Homo sapiens) (UniProt P00918); assay: CAII small-molecule binders, profiling panel, biochemical, small-molecule microarray, Alexa647-labelled CAII (AID 1122); conditions: CAII-A647 binding fluorescence, higher = more signal
[15] = COS7 lysate on small-molecule microarray, probe aHis, 635 nm (AID 1123); conditions: COS7 cell lysate, fluorescence, higher = more signal;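 also: z-score combines 667nm fluorescence intensity with signal-to-noise per printed compound spot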
[16] = compound binding in COS7 lysate, probe aLAP1, primary screen, cell lysate, small-molecule microarray (AID 1124); conditions: probe aLAP1, fluorescence, higher = more signal;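 also: lysate comes from COS7 cells expressing LAP1 and is applied at 0.3 µg/mL; score merges spot fluorescence near 667 nm with signal-to-noise over triplicate slides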
Sam68 (KHDRBS1) = assay: Sam68 small-molecule binders, primary screen, biochemical, small-molecule microarray, 635 nm fluorescence (AID 1125); conditions: small-molecule microarray binding, higher = more signal;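 also: score merges 667 nm channel intensity with signal to noise over triplicate slides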
[17] = system: Chordin-like protein 2 (CHRDL2); assay: CHRDL2 small-molecule binders, primary screen, biochemical, small-molecule microarray, 635 nm fluorescence (AID 1126); conditions: small-molecule microarray binding, fluorescence 635 nm; higher = more signal;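 also: printed compound slides probed with Chrdl2 protein at 4 µg/mL for 1 h at 4 C; score merges 667 nm emission intensity with signal to noise over three replicate slides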
[18] = biological target: Concanavalin-A (Canavalia ensiformis) (UniProt P02866); assay: ConA small-molecule binders, primary screen, artefact control for SMM control protein annotation, biochemical, small-molecule microarray, Alexa647 label, 635 nm (AID 1127); conditions: ConA-A647 binding fluorescence, higher = more signal;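 also: z combines 667 nm emission intensity with signal-to-noise across three replicate slides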
Concanavalin-A (Canavalia ensiformis), sequence (P02866 whole entry, looked up): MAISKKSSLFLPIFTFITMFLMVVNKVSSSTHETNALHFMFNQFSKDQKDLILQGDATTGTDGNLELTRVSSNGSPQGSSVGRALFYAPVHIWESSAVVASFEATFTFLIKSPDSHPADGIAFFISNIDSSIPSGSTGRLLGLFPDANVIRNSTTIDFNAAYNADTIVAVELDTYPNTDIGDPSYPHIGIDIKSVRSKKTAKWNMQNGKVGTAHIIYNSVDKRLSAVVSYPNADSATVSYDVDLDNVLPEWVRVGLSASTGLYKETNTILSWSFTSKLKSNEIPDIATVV

Alpha-bungarotoxin (Bungarus multicinctus), sequence (P60615 whole entry, looked up): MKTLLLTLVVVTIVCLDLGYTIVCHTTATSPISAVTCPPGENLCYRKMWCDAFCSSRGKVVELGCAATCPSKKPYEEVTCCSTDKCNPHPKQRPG
Albumin (Bos taurus), sequence (P02769 whole entry, looked up): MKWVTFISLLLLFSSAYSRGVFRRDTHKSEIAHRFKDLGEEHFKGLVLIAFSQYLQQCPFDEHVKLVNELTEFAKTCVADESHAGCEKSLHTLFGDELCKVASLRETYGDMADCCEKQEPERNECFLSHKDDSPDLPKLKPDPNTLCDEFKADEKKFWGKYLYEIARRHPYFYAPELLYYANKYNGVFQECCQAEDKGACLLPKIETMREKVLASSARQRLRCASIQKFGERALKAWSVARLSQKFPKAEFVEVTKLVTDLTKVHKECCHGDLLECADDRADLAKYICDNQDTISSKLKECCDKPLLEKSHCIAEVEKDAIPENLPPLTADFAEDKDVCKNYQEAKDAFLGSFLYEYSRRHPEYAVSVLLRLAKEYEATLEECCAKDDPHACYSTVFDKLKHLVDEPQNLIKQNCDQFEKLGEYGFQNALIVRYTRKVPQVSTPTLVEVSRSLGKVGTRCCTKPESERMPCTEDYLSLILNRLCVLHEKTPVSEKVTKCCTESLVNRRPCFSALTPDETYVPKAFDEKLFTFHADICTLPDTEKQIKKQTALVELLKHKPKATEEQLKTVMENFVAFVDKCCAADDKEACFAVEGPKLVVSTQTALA
Torsin-1A-interacting protein 1 (Homo sapiens), sequence (Q5JTV8 whole entry, looked up): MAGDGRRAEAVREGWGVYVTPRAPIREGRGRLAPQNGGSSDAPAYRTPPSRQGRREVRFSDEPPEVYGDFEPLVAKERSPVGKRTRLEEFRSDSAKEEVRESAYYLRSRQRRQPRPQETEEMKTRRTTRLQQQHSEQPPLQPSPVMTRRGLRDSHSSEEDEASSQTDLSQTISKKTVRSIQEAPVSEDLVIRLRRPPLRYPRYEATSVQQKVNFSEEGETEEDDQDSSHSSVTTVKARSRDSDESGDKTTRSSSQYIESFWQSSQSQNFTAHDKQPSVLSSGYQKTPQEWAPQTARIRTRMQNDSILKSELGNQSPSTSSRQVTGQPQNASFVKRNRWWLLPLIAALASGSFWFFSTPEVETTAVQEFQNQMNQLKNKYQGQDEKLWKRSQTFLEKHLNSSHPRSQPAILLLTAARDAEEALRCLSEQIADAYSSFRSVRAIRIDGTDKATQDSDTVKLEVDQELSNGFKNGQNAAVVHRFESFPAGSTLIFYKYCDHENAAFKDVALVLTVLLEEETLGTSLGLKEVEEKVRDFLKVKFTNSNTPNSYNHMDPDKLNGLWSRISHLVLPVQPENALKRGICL
Left-right determination factor 2 (Homo sapiens), sequence (O00292 whole entry, looked up): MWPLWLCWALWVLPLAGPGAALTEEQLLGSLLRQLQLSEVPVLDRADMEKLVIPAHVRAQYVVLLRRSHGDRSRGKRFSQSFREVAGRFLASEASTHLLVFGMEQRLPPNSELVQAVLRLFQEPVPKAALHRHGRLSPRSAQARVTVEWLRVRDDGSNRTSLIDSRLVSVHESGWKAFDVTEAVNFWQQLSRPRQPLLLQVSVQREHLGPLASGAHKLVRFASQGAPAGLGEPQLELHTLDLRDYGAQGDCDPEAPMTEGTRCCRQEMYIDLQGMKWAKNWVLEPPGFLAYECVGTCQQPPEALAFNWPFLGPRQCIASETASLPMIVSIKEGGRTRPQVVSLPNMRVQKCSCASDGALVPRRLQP

SMILES	composite z-score [1]	z-score [2]	composite z-score [3]	composite z-score [4]	composite z-score [5]	composite z-score [6]	composite z-score [7]	composite z-score [8]	composite z-score [9]	composite z-score [10]	composite z-score (Albumin (Bos taurus))	composite Z-score [11]	composite z-score [12]	composite z-score [13]	composite z-score [14]	composite z-score [15]	composite z-score [16]	composite z-score (Sam68 (KHDRBS1))	composite z-score [17]	composite z-score [18]
Cc1ccc([C@H]2C(C(=O)O)=C[C@@H](C(C)(C)C)N2S(=O)(=O)c2ccc(C)cc2)cc1	1.41	0.0372	0.326	1.94	0.516	0.058	0.348	1.34	1.4	1.43	0.966	0.0172 (inactive)	0.305	0.0746	0.531	1.99	0.868	1.31	-0.202	1.21
COCCOC(=O)N1C(=O)[C@@]2(c3cc(C#CCNC(N)=O)ccc31)[C@H](c1ccc(O)cc1)N1[C@H](c3ccccc3)[C@H](c3ccccc3)OC(=O)[C@H]1[C@@H]2C(=O)N1CCN(c2ncccn2)CC1	0.855	-1.3	0.315	2.03	0.762	-0.219	1.78	-0.48	1.82	1.52	0.678	0.529 (inactive)	0.344	-0.175	0.506	2.41	0.566	1.27	0.279	1.1
CC(C)C(=C=CC[C@@H](O)c1cccc(OCCO)c1)C[C@@H](O)COCc1ccccc1	-0.83	-0.0464	0.136	0.275	0.265	-0.141	0.0469	-0.298	0.0535	0.0211	0.15	-1.39 (inactive)	-0.0708	-0.0865	0.763	0.75	0.102	-0.0876	-0.456	0.346
COC(=O)[C@@]1(Cc2ccccc2CN=[N+]=[N-])N=C(c2ccc(OCCCO)cc2)O[C@H]1c1ccccc1	0.155	-3.09	-0.59	-0.426	0.161	0.0101	-0.0375	1.48	1.42	0.779	0.0186	0.951 (inactive)	0.177	0.0919	0.645	2.52	0.717	0.711	0.4	0.686
C[C@]1(C(=O)NCCN2CCOCC2)c2ccccc2C(=O)N(Cc2cc(F)cc(C(F)(F)F)c2)[C@H]1c1ccc(CO)cc1	1.38	-1.06	-1.37	-0.17	-1.02	-0.148	-0.0222	-0.41	1.88	2.4	0.0744	0.0652 (inactive)	-0.159	-0.0928	0.773	2.18	0.535	0.692	-0.841	0.828
C=CCNC(=O)[C@H]1[C@@H]2C(=O)O[C@@H](c3ccccc3)[C@@H](c3ccccc3)N2[C@@H](c2ccc(O)cc2)[C@]12C(=O)N(C(=O)OCCOC)c1ccc(C#CCC(C(=O)OC)C(=O)OC)cc12	1.07	-1.53	0.798	1.5	0.475	-0.147	-0.154	0.0213	1.48	0.201	0.675	1.04 (inactive)	0.0904	-0.154	0.378	2.05	0.775	1.3	0.822	0.96
COC(=O)C(CC#Cc1ccc2c(c1)[C@]1(C(=O)N2)[C@H](c2ccc(O)cc2)N2[C@H](c3ccccc3)[C@H](c3ccccc3)OC(=O)[C@H]2[C@@H]1C(=O)N1CCCCCCC1)C(=O)OC	1.36	-1.69	0.65	2.75	1.64	0.593	1.03	2.58	3.87	2.18	0.631	1.71 (inactive)	1.29	-0.0586	0.816	2.46	1.18	1.29	1.13	1.14
C=C(/C(=C/C[C@@H](OC(C)=O)c1ccc(OCCO)cc1)c1cc(C(=O)OC)ccc1OC)C(C)C	-0.544	-0.161	0.354	0.0164	-0.258	-0.181	-0.0769	-0.237	0.651	1.31	0.296	0.185 (inactive)	-0.0417	-0.127	0.735	0.303	1.2	0.938	-0.137	0.697
COCCOC(=O)N1C(=O)[C@@]2(c3cc(C#CCC(C(=O)OC)C(=O)OC)ccc31)[C@H](C(=O)NC[C@H](O)c1ccccc1)[C@H]1C(=O)O[C@H](c3ccccc3)[C@H](c3ccccc3)N1[C@@H]2c1ccc(OCCO)cc1	1.36	-1.92	0.793	1.39	-0.0628	-0.0792	0.0141	-0.367	0.314	0.973	0.45	1.02 (inactive)	0.0899	-0.099	0.521	1.66	0.257	1.3	1.13	1.14
Cc1ccc(N2C(=O)c3ccccc3[C@](C)(C(=O)NCc3ccccc3)[C@@H]2c2ccc(CO)cc2)nc1	-0.192	0.478	-0.0146	-0.416	-0.497	0.0079	-0.0837	-0.108	0.263	-0.3	-0.377	-0.446 (inactive)	0.0311	0.0611	0.764	0.688	0.656	-0.316	0.408	0.0943
C=CCNC(=O)[C@H]1[C@@H]2C(=O)O[C@@H](c3ccccc3)[C@@H](c3ccccc3)N2[C@@H](c2ccc(OCCO)cc2)[C@]12C(=O)N(C(=O)OCCOC)c1ccc(C#Cc3ccc(OC)cc3)cc12	1.4	-2.54	0.631	0.512	0.14	-0.0445	0.0976	0.447	-0.0927	1.49	0.358	-0.292 (inactive)	0.154	-0.0995	0.447	0.656	0.636	1.3	0.302	1.09
[N-]=[N+]=Nc1ccccc1C[C@]1(C(=O)O)N=C(c2ccc(OCCCO)cc2)O[C@H]1c1ccccc1	1.36	0.939	-1.07	0.163	0.943	0.2	-0.0337	0.564	0.764	0.618	0.784	0.0778 (inactive)	-0.0316	-0.121	0.601	2.58	0.266	0.822	-1.09	0.552
C=C(C)C1CCC(C(O)C2C=CC3C(=O)N(C)C(=O)C3N2Nc2cc(OC)c(OC)c(OC)c2)CC1 (stereo not given)	1.4	-0.355	0.428	0.655	-0.157	0.0101	-0.0243	0.993	-0.161	1.26	0.941	-0.0192 (inactive)	0.263	-0.0598	0.703	1.46	0.0507	1.29	0.464	0.974
CC(C)CNC(=O)[C@@]1(c2ccc([N+](=O)[O-])cc2)CC(=O)N(C2CCCCC2)[C@@H]1c1ccc(CO)cc1	0.292	-1.07	0.155	0.1	-0.151	-0.0539	-0.0553	0.323	2	0.0127	0.819	1.08 (inactive)	-0.191	-0.123	0.714	2.05	0.571	0.244	0.0971	0.213
O=C(NCC(O)CO)[C@@]1(CCS(=O)(=O)c2ccccc2)COC(c2ccc(OCCCO)cc2)=N1 (stereo not given in full)	1.38	-0.119	-0.412	1.25	1.09	0.0944	0.385	1.81	2.48	2.58	0.927	0.538 (inactive)	0.241	0.0342	0.863	3.35	-0.0542	0.679	-0.734	0.572
COCCOC(=O)N1C(=O)[C@@]2(c3cc(C#CC4=CCCCC4)ccc31)[C@H](C(=O)N1CCCCCCC1)[C@H]1C(=O)O[C@H](c3ccccc3)[C@H](c3ccccc3)N1[C@@H]2c1ccc(OCCO)cc1	1.18	-2.08	0.654	1.02	1.04	0.302	0.936	-0.412	1.05	0.845	-0.0202	0.196 (inactive)	0.677	0.0424	0.399	0.387	0.722	0.865	0.652	1.11
C=C(COC)C(=O)CC[C@H](OC(=O)c1cccnc1)c1ccc(CO)o1	-0.132	-1.05	0.879	-0.502	-0.875	-0.167	-0.214	-0.447	0.659	-0.0505	0.0617	-0.496 (inactive)	0.0225	-0.0569	0.317	-0.22	-0.237	0.558	0.686	0.695
